Source: PubChem BioAssay AID651815 (National Center for Advancing Translational Sciences (NCATS), 2012)
Hit rate of the full screen: of about 2,100 compounds, about 1,100 (52%) were called active. Inconclusive results (about 29%) are left out. So high a share suggests a set chosen from earlier hits. Some of the results follow. Unmarked numbers belong to inactive results. Calls come from the whole dose curve; as a rule, active = well fitted inhibition curve with a large enough effect; inconclusive = small, poorly fitted or top-dose-only effect; inactive = no such curve, though single readings can be large or run the other way.

Target: DNA dC->dU-editing enzyme APOBEC-3F (Homo sapiens) (UniProt Q8IUX4)
Sequence (Q8IUX4 whole entry, looked up): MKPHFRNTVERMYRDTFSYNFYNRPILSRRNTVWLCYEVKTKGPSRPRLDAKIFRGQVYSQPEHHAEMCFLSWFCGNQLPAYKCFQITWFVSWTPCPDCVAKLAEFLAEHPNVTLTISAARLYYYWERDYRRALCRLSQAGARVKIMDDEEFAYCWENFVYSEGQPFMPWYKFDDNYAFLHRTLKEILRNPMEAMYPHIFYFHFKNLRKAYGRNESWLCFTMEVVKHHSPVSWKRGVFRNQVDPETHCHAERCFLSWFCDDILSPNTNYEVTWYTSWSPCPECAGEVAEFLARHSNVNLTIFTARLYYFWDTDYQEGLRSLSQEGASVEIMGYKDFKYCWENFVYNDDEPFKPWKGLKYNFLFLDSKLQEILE
Assay: qHTS for inhibitors of Vif-A3F interactions: Cherry picks counterscreen; note: nearly all actives have a fitted effect of over 65% in size
Details: HeLa A3F-eYFP/Vif cells, eYFP fluorescence, 24 h; series mostly up to 46.1 µM; activity, negative = inhibitor: at the top concentration
Outline: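 HeLa cells stably expressing A3F-eYFP and Vif, cultured overnight, then treated 24 h at 37 degrees C with compounds at several concentrations; yellow fluorescence (488 nm Ex/500-530 nm Em) imaged on Acumen; MG132 positive control.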
% is set by controls: 0 for no effect and ±100 for the full control effect; potency is the fitted concentration of half-maximal effect.

Structure (SMILES) | Potency | activity, negative = inhibitor
CN(Cc1cnn(Cc2ccccc2)c1)C(=O)c1cccc(S(=O)(=O)N2CCOCC2)c1 | 11.2 µM (active) | –
O=C(c1ccccn1)C1CCCN(Cc2cn[nH]c2-c2cc3ccccc3o2)C1 (stereo unspecified) | – | 5.43% [at 36.9 µM]
CN(C)CCCNc1cc(N2CCN(C3CCCCC3)CC2)c2noc3c2c1C(=O)c1ccccc1-3 | 2.59 µM (active) | –
CC(=O)Nc1ccc(C2=CC(=O)C[C@H](c3ccc(Cl)cc3)C2)cc1 | 20.6 µM (active) | –
N#Cc1ccc(-c2cccs2)nc1SCc1c(F)cccc1Cl | 3.66 µM (active) | –
Cc1ccc2[nH]c(C)c(/C=C/c3cc[n+](C)cc3)c2c1 | 1.77 µM (active) | –
COc1ccc(COc2cc(-c3cccc(OC)c3)nc3ccc(NC(=O)c4ccc(OC)cc4)cc23)cc1 | 6.27 µM (active) | –
COC(=O)C1CCC(=O)N1C(c1ccc(OC)cc1)c1cc(OC)c(OC)c(OC)c1 (stereo unspecified) | 0.79 µM (active) | –
O=C1CCCN1c1ccc(S(=O)(=O)Nc2ccc3c(c2)OCCO3)cc1 | 3.96 µM (active) | –
CN1CCN(c2nc3ccccc3nc2NS(=O)(=O)c2ccc(Br)cc2)CC1 | 18.4 µM (active) | –
COc1cc2c3nnc(-c4ccc(F)cc4)c-3cn(Cc3ccc(C)cc3)c2cc1OC | 15.8 µM (active) | –
Cn1nnc2c[n+](CC(=O)c3ccc(Cl)cc3)cc(Br)c21 | 17.7 µM (active) | –
COc1ccccc1C1c2ccc3ccccc3c2Oc2ncn(CCN(C)C)c(=N)c21 (stereo unspecified) | 15.8 µM (active) | –
CCCN1C(=O)S/C(=C\c2ccc(N3CCOCC3)o2)C1=O | 3.96 µM (active) | –
CC[n+]1c(/C=C/N(C)c2ccccc2)oc2ccc(F)cc21 | 17.7 µM (active) | –
O=[N+]([O-])c1ccccc1S(=O)(=O)Nc1ccc(-c2ccc(N3CCOCC3)nn2)cc1 | – | -18.2%
Cc1[nH]c2ccccc2c1/C=C/c1ccnc2ccccc12 | 3.26 µM (active) | –
CCc1ccc(N=Nc2ccc(O)c3[nH]cnc23)cc1 | 8.2 µM (active) | –
CCOc1ccccc1NC(=O)Cn1nnc(C(=O)NCc2cccs2)c1N | 1.46 µM (active) | –
Cc1csc(NC(=O)CCC(=O)N(CC(=O)NC2CCCC2)Cc2ccccc2)n1 | – | 3.75%
CN(C)C=Nc1c(Br)cc(Br)c2nonc12 | 9.2 µM (active) | –

Structure (SMILES) | Potency | activity, negative = inhibitor
CCC[N+](C)(C)c1ccc(/C=C/c2ccncc2)cc1 | 18.4 µM (active) | –
O=C(CCCCl)Oc1ccc2cc(-c3ccc4ccccc4n3)c(=O)oc2c1 | – | 19.5%
COc1ccc(Cl)cc1NC(=O)CN(C)CC(=O)Nc1ccccc1N1CCOCC1 | 3.53 µM (active) | –
CN(C)c1ccc(/C=C2\C(=N)N3N=C(CC(=O)N4CCCCC4)SC3=NC2=O)cc1 | 3.26 µM (active) | –
Cc1ccnc(N/C=C(\C#N)c2nc(-c3cccc(Br)c3)cs2)c1 | 15.8 µM (active) | –
Cc1nc(-c2ccc(Cl)cc2)sc1C(=O)NN | 14 µM (active) | –
COc1ccc(C(=O)NC2CCCc3ccccc32)cc1[N+](=O)[O-] (stereo unspecified) | 8.86 µM (active) | –
Cc1cc(N2CCCC2)ccc1/C=C1/C(=O)N(C)C(=S)N1C | – | 32.2%
CCCCOc1ccc(/C=C/C2=CC(C)(C)NC(=S)N2)cc1OCC | – | 4.59%
Cc1ccc(-c2cc(C(=O)N/N=C/c3c[nH]c4ccccc34)[nH]n2)cc1 | 3.53 µM (active) | –
COc1cc(/C=C2/CCC/C(=C\c3cc(O)c(OC)c(Cl)c3)C2=O)cc(Cl)c1O | 13 µM (active) | –
Cc1ccc2nc(C)c(C(=O)NN=C3CCCCCC3)n2c1 | – | -27.5% [at 36.9 µM]
CCOc1ccc(NC(=O)/C(C#N)=C/c2ccc(N3CCCC3)c(C)c2)cc1 | 5.8 µM (active) | –
COc1ccc(-n2c(O)c(/C=N/NS(=O)(=O)c3cccc([N+](=O)[O-])c3)c3ccccc3c2=O)cc1OC | 14 µM (active) | –
Nc1[nH]c2cc([N+](=O)[O-])ccc2c1-c1ccccn1 | 20.6 µM (active) | –
Cc1cc(N2CCCC2)ccc1/C=C1\NC(=S)N(C)C1=O | 2.91 µM (active) | –
Fc1ccc(-c2cnn3c(-c4cccs4)ccnc23)cc1 | 15.8 µM (active) | –
CC(=O)N1CCc2c(sc(NC(=O)CSc3ccccc3)c2-c2nc3ccccc3s2)C1 | 16.4 µM (active) | –
COC(=O)C1C2CC3c4[nH]c5cc(OC)ccc5c4CCN3CC2CC(OC(=O)CC(C)=O)C1OC (stereo unspecified) | 18.4 µM (active) | –
CN(/N=C/c1ccc(-c2ccc([N+](=O)[O-])cc2)o1)c1ccccc1 | 1.46 µM (active) | –
Cc1cccc(N2CCN(C(=O)c3cccc(N4CCCC4=O)c3)C(C)C2)c1 (stereo unspecified) | 6.27 µM (active) | –

Structure (SMILES) | Potency | activity, negative = inhibitor
COc1ccc(-c2cnc3c(NC=O)cc(-c4ccoc4)cn23)cc1OC | 11.2 µM (active) | –
COc1cc(OC)c(OC)cc1/C=C1\CC(C)C/C(=C\c2cc(OC)c(OC)cc2OC)C1=O (stereo unspecified) | 18.4 µM (active) | –
O=C(CCc1ccccc1)Nc1ccc(Cl)cn1 | 3.96 µM (active) | –
O=C(COC(=O)c1ccc(NS(=O)(=O)c2cccs2)cc1O)NCc1ccccc1 | 4.44 µM (active) | –
CCN(CC)c1ccc(/C=c2/sc3nnc(-c4ccccc4C)n3c2=O)cc1 | 16.4 µM (active) | –
COc1ccc(NC(=O)C2Cc3c(-c4cccc(NC(C)=O)c4)ccnc3O2)cn1 (stereo unspecified) | 7.9 µM (active) | –
Cc1ccc(/C(C#N)=C\c2ccc(N3CCOCC3)o2)cc1 | 15.8 µM (active) | –
C=C(C)CNC(=S)N/N=C1\CCCCc2ccccc21 | – | 2.63%
Cc1onc(-c2c(F)cccc2Cl)c1C(=O)O/N=C(\N)c1ccc([N+](=O)[O-])o1 | – | -16.6% [at 36.9 µM]
O=C(Cn1c(=O)n(Cc2ccco2)c(=O)c2sc3ccccc3c21)Nc1ccccc1C(F)(F)F | 23.1 µM (active) | –
CCN(CC)c1ccc(/C=C/c2ccnc3ccccc23)cc1 | 23.1 µM (active) | –
CCCN(C(=O)CSc1n[nH]c(-c2ccc(OC)cc2)n1)c1c(N)n(Cc2ccccc2)c(=O)[nH]c1=O | – | -7.52%
O=C(CSc1nc2ccccc2s1)c1cc2ccccc2o1 | – | -13%
COc1ccc(S(=O)(=O)N2N=C(C)Oc3ccccc3C2=O)cc1 | 3.14 µM (active) | –
O=C(CSc1ccccc1)Nc1nc2ccccc2[nH]1 | 8.86 µM (active) | –
COc1ccc(C(=O)C(C)[n+]2ccc(C)c3ccccc32)cc1[N+](=O)[O-] (stereo unspecified) | – | 0.317% [at 36.9 µM]
C=CCN1C=CC(=CC=C(C#N)C#N)C=C1 | 17.7 µM (active) | –
CCc1ccc(CNC(=O)Cc2ccc(NC(=O)C3=C(C)OCCS3)cc2)cc1 | 1.12 µM (active) | –
O=C(N=c1ccn(-c2nc3ccccc3nc2NS(=O)(=O)c2ccccc2)cc1)c1cccs1 | – | -19.2%
